Values joined by “and” are separate entries in the source; they are usually repeats but may differ in a detail not shown here. Equal values may be shown once. Records with an inconclusive call do not appear. Unmarked numbers belong to inactive results. Active and inactive are the calls of the source. The call rests on the fitted dose curve; in most records, active means well fitted cell-killing curve with a large enough effect; inconclusive means small, poorly fitted or top-dose-only effect; inactive means flat fitted curve, though single readings scatter.
On the % scale 0 is the no-effect control and ±100 the full control effect; potency means the concentration at half of the fitted maximal effect.

This test can be described thus: Cellular viability qHTS for adrenocortical cancer (ACC) cell line SW-13 (AID 1963989). Further: nearly all actives have a fitted effect of over 65% in size.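 On activity (max response): cells grown in serum-free medium with ITS supplement.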 The following applies: SW-13 ACC cells viability, CellTiter-Glo, 48 h; activity (max response): hits give low values. In outline: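 Viability was read as CellTiter-Glo luminescence after 48 h compound treatment (up to 46 uM final) of SW-13 cells grown serum-free; titration curves were fit with a four-parameter logistic model to give IC50 and efficacy.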
As for `CN1CCN(c2ccc(C(=O)Nc3n[nH]c4ccc(Cc5cc(F)cc(F)c5)cc34)c(NC3CCOCC3)c2)CC1`, the Potency is 3.16 µM (active).

With `O=C(O)c1ccc2c(c1)nc(Nc1cccc(Cl)c1)c1ccncc12`, the Potency was 3.55 µM (active).

For the molecule `CN1C2CCC1CC(OC(=O)C(CO)c1ccccc1)C2` (stereo unspecified), the activity (max response) is -20.1%.

For the molecule `CCCCS(=N)(=O)CCC(N)C(=O)O` (stereo unspecified), the activity (max response) was 9.43%.

As for `Clc1ccc2c(c1)C(N1CCNCC1)=Nc1ccccc1O2`, the activity (max response) is -1.69%.

With `CC(C)(C)c1cc(C(C)(C)C)c(NC(=O)c2c[nH]c3ccccc3c2=O)cc1O`, the Potency was 6.31 µM (active).

Regarding `CC(C)c1cc(-c2n[nH]c(=O)n2-c2ccc3c(ccn3C)c2)c(O)cc1O`, the Potency is 0.282 µM (active).

Regarding `Cc1ccc(C(=O)Nc2cccc(C(F)(F)F)c2)cc1-c1ccc2nc(NCCN3CCOCC3)ncc2c1`, the Potency is 14.1 µM (active).

For the molecule `COc1ccc(-c2oc3c(CC=C(C)C)c(O)cc(O)c3c(=O)c2O)cc1`, the activity (max response) was -11%.

Regarding `Cc1ccc(F)c(NC(=O)Nc2ccc(-c3cccc4[nH]nc(N)c34)cc2)c1`, the Potency is 22.4 µM (active).

Consider `COCCCOc1cc(C[C@@H](C[C@H](N)[C@@H](O)C[C@H](C(=O)NCC(C)(C)C(N)=O)C(C)C)C(C)C)ccc1OC`, for which the activity (max response) is 6.05%.

As to `Clc1ccccc1C(c1ccccc1)(c1ccccc1)n1ccnc1`, the Potency is 16.4 µM (active).

On to `C=CC(=O)Nc1ccc2ncnc(Nc3ccc(OCc4cccc(F)c4)c(Cl)c3)c2c1`, for which the Potency is 0.631 µM (active).

As for `O=c1c(O)c(-c2ccc(O)c(O)c2)oc2cc(O)cc(O)c12`, the activity (max response) was -23.2% and 14.3%.

As to `CCCc1cc(C(N)=S)ccn1`, the activity (max response) is 7.42% and -7.33%.

On to `CC(=O)Nc1ccc([C@H](C)C(=O)Nc2ncc(C(C)C)s2)cc1`, for which the Potency was 1.26 µM (active).

On to `Nc1nc(Nc2ccc(S(N)(=O)=O)cc2)nn1C(=O)c1c(F)cccc1F`, for which the Potency is 3.55 µM (active).

Regarding `CC(C)C[C@H](NC(=O)CNC(=O)c1cc(Cl)ccc1Cl)B1OC(=O)CC(CC(=O)O)(C(=O)O)O1` (stereo partly specified), the Potency was 1.41 µM (active).

`C[C@H]1COC2=C1C(=O)C(=O)c1c2ccc2c1CCCC2(C)C`: the activity (max response) was -2.17%.

As to `O=C(c1ccc(F)cc1)N1CCC[C@H](c2nc(-c3ccc(F)cc3)no2)C1`, the activity (max response) was -11.7%.

As to `COc1c2occc2cc2ccc(=O)oc12`, the activity (max response) was 8.25% and 3.48%.

`COc1ccc(-n2nc(C(N)=O)c3c2C(=O)N(c2ccc(N4CCCCC4=O)cc2)CC3)cc1`: the activity (max response) is -9.7%.

For `O=C(O)CCCCCC(=O)NN=C1CCCC1`, the activity (max response) is 2.29%.

On to `O=C(O)CCNC(=O)c1ccc(N=Nc2ccc(O)c(C(=O)O)c2)cc1`, for which the activity (max response) was 4.01% and 3.9%.

Regarding `CNC(=O)[C@H](Cc1ccccc1)NC(=O)[C@H](CC(C)C)[C@H](CSc1cccs1)C(=O)NO`, the activity (max response) is -14.2%.

As to `N#Cc1ccnc(Nc2cc(C3CCN(C4COC4)CC3)cc(N3CCC(F)(F)C3)n2)c1`, the Potency is 15.8 µM (active).

Regarding `O=C1CCCC2=C1C(c1[nH]ncc1Cl)N=C(Nc1nc3ccccc3o1)N2` (stereo unspecified), the activity (max response) was -9.4%.

`Cc1nc(Nc2n[nH]c3c2CN(C(=O)N[C@H](CN(C)C)c2ccccc2)C3(C)C)c2sccc2n1`: the Potency was 3.16 µM (active).

Take `CC(=O)CC(c1ccccc1)c1c(O)c2ccccc2oc1=O` (stereo unspecified): the activity (max response) is -5.83% and 0.968%.

As to `CON(C)C(=O)N1N=C(c2cc(F)ccc2F)S[C@@]1(CCCN)c1ccccc1`, the Potency was 0.0141 µM (active).

As to `N#CC1(c2ccc(NC(=O)c3cccnc3NCc3ccncc3)cc2)CCCC1`, the activity (max response) was -5.11%.

These data come from PubChem BioAssay (NCATS).
